Among the data in PubChem BioAssay (Tox21) are Potency, outcome and activity change, positive = activation values, retold here.

Experiment [1] concerns the target Luciferin 4-monooxygenase (Photinus pyralis) (UniProt P08659). The experiment in a line: qHTS assay to identify small molecule inhibitors of firefly luciferase (AID 1224835). Further: nearly all actives have a fitted effect of over 25% in size. Further: potency means the concentration at half of the fitted maximal effect. The essentials: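 Inhibition of purified Photinus luciferase is measured by luminescence. Substrate levels (D-luciferin, ATP) sit at their KM values. Each compound is tested in a concentration series.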
Background: Quantitative high-throughput screening tests each substance at several concentrations.

Experiment [2] in a line: qHTS assay to identify small molecule agonists of the constitutive androstane receptor (CAR) signaling pathway - cell viability counter screen (AID 1224836). Further: nearly all actives have a fitted effect of over 45% in size. An outline of the steps: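 Counter screen multiplexed with the CAR reporter readout: HepG2 cells co-transfected with hCAR and the CYP2B6-2.2kb construct receive a 15-concentration compound series and 0.75 uM PK11195 (final), then CellTiter-Fluor fluorescence is read after 23 h.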

Experiment [3] is described as follows: qHTS assay to identify small molecule antagonists of the constitutive androstane receptor (CAR) signaling pathway - cell viability counter screen (AID 1224837). Further: nearly all actives have a fitted effect of over 45% in size. The essentials: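 HepG2 cells stably carrying hCAR and CYP2B6-2.2kb reporter, stimulated with 50 nM CITCO and compounds at 15 concentrations for 23 h at 37 C. Viability measured by CellTiter-Fluor fluorescence.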

The target in experiment [4] is Nuclear receptor subfamily 1 group I member 3 (Homo sapiens) (UniProt Q14994). The experiment in a line: qHTS assay to identify small molecule antagonists of the constitutive androstane receptor (CAR) signaling pathway (AID 1224838). Further: nearly all actives have a fitted effect of over 40% in size. An outline of the steps:
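HepG2 cells stably carrying hCAR and a CYP2B6-2.2kb luciferase reporter, seeded 4 hrs before compound (15 concentrations). Stimulated with 50 nM CITCO for 24 hr at 37 C. ONE-Glo luminescence read after 30 min at room temperature.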

Experiment [5] shares this target. The experiment in a line: qHTS assay to identify small molecule agonists of the constitutive androstane receptor (CAR) signaling pathway (AID 1224839). Further: nearly all actives have a fitted effect of over 15% in size. An outline of the steps: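 A 15-concentration quantitative screen uses HepG2 cells co-transfected stably with human CAR and CYP2B6-2.2kb reporter. Treatment lasts 24 h with 0.75 uM PK11195 final present; ONE-Glo luminescence is the signal.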

Experiment [6] can be described thus: qHTS assay to identify small molecule antagonists of the estrogen related receptor signaling pathway with the pleiotropic PPARgamma coactivator (PGC) from Tox21 10K library - cell viability counter screen (AID 1224840; active means well fitted cell-killing curve with a large enough effect in the repeat runs, not every such curve was filed as active; further: nearly all actives have a fitted effect of over 40% in size). An outline of the steps: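 PGC/ERR cells (2,000/well) plated 6 h, then compound-treated for 17.5 h at 37 C. Viability measured by CellTiter-Fluor fluorescence after 30 min at 37 C, multiplexed with the pathway assay.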

Experiment [7] is described as follows: qHTS assay to identify small molecule antagonists of the estrogen related receptor signaling pathway with the pleiotropic PPARgamma coactivator (PGC) from Tox21 10K library (AID 1224841; call rule not given here; further: actives are mostly falling curves and most rising ones were filed inactive; nearly all actives have a fitted effect of over 50% in size; further: potency means the concentration at half of the fitted maximal effect). The essentials: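 PGC/ERR cell line, 2,000 cells/well, pre-incubated 6 hours at 37 C, then exposed to compounds for 18 hours at 37 C; luciferase read with One-Glo luminescence after 30 min at room temperature.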

Experiment [8] in a line: qHTS assay to identify small molecule agonists of the estrogen related receptor signaling pathway with the pleiotropic PPARgamma coactivator (PGC) from Tox21 10K library (AID 1224842). Further: nearly all actives have a fitted effect of over 15% in size. The essentials: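 Luminescence from One-Glo (30 min, room temperature) measured after PGC/ERR cells had 18 h at 37 C with pinned compound (23 nL in DMSO). Cells had been seeded at 2,000 per well and pre-incubated 6 h.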

In experiment [9] the target is Thyrotropin receptor (Homo sapiens) (UniProt P16473). The experiment in a line: qHTS assay to identify small molecule agonists of the thyroid stimulating hormone receptor (TSHR) signaling pathway (AID 1224843; calls by dose curve; further: nearly all actives have a fitted effect of over 45% in size). An outline of the steps:
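HEK293 cells stably bearing the thyrotropin receptor were plated at 800 cells/well and challenged with compound (30 min, RT). Accumulated cAMP was quantified via cAMP-d2 competing for cryptate-tagged antibody.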

Experiment [10] in a line: qHTS assay to identify small molecule agonists of the hypoxia (HIF-1) signaling pathway - cell viability counter screen (AID 1224844; calls by dose curve; further: nearly all actives have a fitted effect of over 50% in size; further: potency means the concentration at half of the fitted maximal effect). The essentials: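 HRE-bla ME-180 cells, 2,000/well in 0.5% dialyzed FBS medium, treated 17 h at 37C with compounds. Viability read in the same wells as the bla reporter, by CellTiter-Glo luminescence after 30 min at room temperature.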
Experiment [11] can be described thus: qHTS assay to identify small molecule agonists of H2AX (AID 1224845; active means well fitted activation curve with a large enough effect in the signal ratio in the repeat runs, not every such curve was filed as active; the % refers to the signal ratio). An outline of the steps:
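Phospho-H2AX Ser139 measured by HTRF (ex 320 nm; em 665 and 620 nm) after 24 hr antibody incubation. Compounds, 15 concentrations, 0.76% DMSO, were applied to CHO-K1 cells for 3hr at 37C before lysis.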

Experiment [12] in a line: qHTS assay to identify small molecule agonists of the hypoxia (HIF-1) signaling pathway (AID 1224846; active means well fitted activation curve with a large enough effect in the signal ratio in the repeat runs, not every such curve was filed as active; the % refers to the signal ratio). The essentials: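 HRE-bla ME-180 beta-lactamase reporter cells in medium with 0.5% dialyzed FBS, pre-incubated 5 h then exposed to compounds 17 h at 37C, 5% CO2; reporter induction read with CCF4-AM FRET substrate.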
The nature of experiment [13]: qHTS assay to identify small molecule agonists of H2AX - cell viability counter screen (AID 1224847; calls by dose curve; further: top concentration of the series differs between compounds; nearly all actives have a fitted effect of over 30% in size). An outline of the steps:
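We seed wild-type CHO-K1 cells overnight, treat them for 3 hr at 37C with compounds in 15-concentration series, and quantify remaining viability by CellTiter-Glo luminescence.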

Experiment [14] can be described thus: qHTS assay to identify small molecule antagonists of the estrogen related receptor (ERR) signaling pathway from Tox21 library (AID 1224848). Further: nearly all actives have a fitted effect of over 50% in size. Further: potency means the concentration at half of the fitted maximal effect. An outline of the steps: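 Reading was by luminescence 30 min after ONE-Glo addition. Before that, ERR cells at 2,000 per well had rested 6 h at 37 C/5% CO2 and then received pin-tooled compounds in DMSO for 18 h at 37 C.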

Experiment [15] in a line: qHTS assay to identify small molecule agonists of the estrogen related receptor (ERR) signaling pathway from Tox21 library (AID 1224849; calls by dose curve; further: nearly all actives have a fitted effect of over 15% in size). Particulars: ERR reporter cell line, ONE-Glo luciferase, 18 h; at 92.4 µM (top of the series) unless noted. An outline of the steps:
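ERR reporter cells (NTP line) pre-incubated 6 hours at 37 C, then exposed to compounds for 18 hours at 37 C. ONE-Glo luciferase luminescence was read after 30 minutes at room temperature.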

Experiment [16] in a line: qHTS RealTime-Glo MT Cell Viability Assay in HepG2 cells - 24 hour (AID 1224867). Further: nearly all actives have a fitted effect of over 50% in size. An outline of the steps: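 Real-time, nonlytic viability: 600 HepG2 cells/well mixed with NanoLuc enzyme plus prosubstrate; 5 h settle, compound (DMSO) added by pintool; luminescence monitored over 40 h at 37 C.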
The nature of experiment [17]: qHTS RealTime-Glo MT Cell Viability Assay in HEK293 cells - 32 hour (AID 1224868). Further: nearly all actives have a fitted effect of over 50% in size. Further: potency means the concentration at half of the fitted maximal effect. An outline of the steps:
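Cells + reagent dispensed (600 cells/well, HEK293) → 5 h at 37 C/5% CO2 → 23 nL compound in DMSO pinned → 40 h at 37 C → luminescence read at 0, 8, 16, 24, 32, 40 h.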

Experiment [18] in a line: A CellTox Green Cytotoxicity Assay to monitor cytotoxicity in HEK293 cells - 0 hour (AID 1224869). Further: nearly all actives have a fitted effect of over 50% in size. The essentials:
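HEK293 cells, 600/well, were preincubated 5 hours and then exposed to compounds at 37 C for up to 40 hours. A cell-impermeant cyanine dye staining dead-cell DNA was read by fluorescence at 0, 8, 16, 24, 32 and 40 h time points.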

The nature of experiment [19]: qHTS RealTime-Glo MT Cell Viability Assay in HepG2 cells - 40 hour (AID 1224870). Further: nearly all actives have a fitted effect of over 50% in size. An outline of the steps:
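Real-time viability: cells seeded at 600 per well together with NanoLuc and cell-permeant prosubstrate, compounds added after 5 h incubation. Luminescence tracked at 0, 8, 16, 24, 32 and 40 h of exposure.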

A short description of experiment [20]: qHTS assay to identify small molecule antagonists of the estrogen related receptor (ERR) signaling pathway from Tox21 library - cell viability counter screen (AID 1224834). Further: nearly all actives have a fitted effect of over 30% in size. An outline of the steps: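 ERR reporter cells, 2,000 per well, rested 6 h, then exposed to compound in DMSO for 17.5 hours at 37 C. Viability read as fluorescence after 30 min with CellTiter-Fluor.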

Values without a mark were called inactive. Results filed as inconclusive are left out. Active and inactive are the calls of the source. Unless noted, the call rests on the fitted dose curve; in most records, active means well fitted curve in the direction sought with a large enough effect in the repeat runs; inconclusive means weak or mixed curves; inactive means no such curve, though single readings can be large; an effect the other way counts as inactive or inconclusive.
On the % scale 0 is the no-effect control and ±100 the full control effect.

Chain of Thyrotropin receptor (Homo sapiens) (P16473 whole entry, looked up): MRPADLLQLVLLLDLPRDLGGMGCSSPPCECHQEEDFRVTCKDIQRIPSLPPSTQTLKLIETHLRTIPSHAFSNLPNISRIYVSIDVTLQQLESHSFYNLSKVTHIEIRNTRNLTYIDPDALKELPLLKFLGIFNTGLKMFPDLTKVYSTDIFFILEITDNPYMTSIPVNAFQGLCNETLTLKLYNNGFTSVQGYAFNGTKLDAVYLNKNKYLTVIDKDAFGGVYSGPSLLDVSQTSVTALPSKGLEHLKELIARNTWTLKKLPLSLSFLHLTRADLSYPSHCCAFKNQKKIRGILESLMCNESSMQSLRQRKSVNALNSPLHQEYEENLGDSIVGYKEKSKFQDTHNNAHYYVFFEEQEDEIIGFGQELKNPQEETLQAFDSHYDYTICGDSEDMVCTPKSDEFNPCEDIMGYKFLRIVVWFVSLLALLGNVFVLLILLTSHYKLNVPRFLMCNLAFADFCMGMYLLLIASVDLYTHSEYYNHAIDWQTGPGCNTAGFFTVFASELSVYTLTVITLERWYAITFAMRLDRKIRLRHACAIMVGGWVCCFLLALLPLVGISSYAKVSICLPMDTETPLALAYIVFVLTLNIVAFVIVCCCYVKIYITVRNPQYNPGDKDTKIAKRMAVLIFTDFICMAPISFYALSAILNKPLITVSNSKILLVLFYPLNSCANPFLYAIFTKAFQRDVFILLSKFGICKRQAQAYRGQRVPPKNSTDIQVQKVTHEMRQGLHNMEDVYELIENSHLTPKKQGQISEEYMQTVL
Chain of Nuclear receptor subfamily 1 group I member 3 (Homo sapiens) (Q14994 whole entry, looked up): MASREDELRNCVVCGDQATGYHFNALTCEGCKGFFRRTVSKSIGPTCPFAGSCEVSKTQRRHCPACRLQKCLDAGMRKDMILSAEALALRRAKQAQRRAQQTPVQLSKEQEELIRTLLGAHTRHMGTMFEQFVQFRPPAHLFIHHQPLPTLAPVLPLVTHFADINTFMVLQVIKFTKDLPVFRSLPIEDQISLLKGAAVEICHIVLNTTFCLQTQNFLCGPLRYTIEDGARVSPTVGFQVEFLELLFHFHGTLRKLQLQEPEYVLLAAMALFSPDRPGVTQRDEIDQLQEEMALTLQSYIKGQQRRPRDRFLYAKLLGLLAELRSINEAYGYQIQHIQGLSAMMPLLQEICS
Chain of Luciferin 4-monooxygenase (Photinus pyralis) (P08659 whole entry, looked up): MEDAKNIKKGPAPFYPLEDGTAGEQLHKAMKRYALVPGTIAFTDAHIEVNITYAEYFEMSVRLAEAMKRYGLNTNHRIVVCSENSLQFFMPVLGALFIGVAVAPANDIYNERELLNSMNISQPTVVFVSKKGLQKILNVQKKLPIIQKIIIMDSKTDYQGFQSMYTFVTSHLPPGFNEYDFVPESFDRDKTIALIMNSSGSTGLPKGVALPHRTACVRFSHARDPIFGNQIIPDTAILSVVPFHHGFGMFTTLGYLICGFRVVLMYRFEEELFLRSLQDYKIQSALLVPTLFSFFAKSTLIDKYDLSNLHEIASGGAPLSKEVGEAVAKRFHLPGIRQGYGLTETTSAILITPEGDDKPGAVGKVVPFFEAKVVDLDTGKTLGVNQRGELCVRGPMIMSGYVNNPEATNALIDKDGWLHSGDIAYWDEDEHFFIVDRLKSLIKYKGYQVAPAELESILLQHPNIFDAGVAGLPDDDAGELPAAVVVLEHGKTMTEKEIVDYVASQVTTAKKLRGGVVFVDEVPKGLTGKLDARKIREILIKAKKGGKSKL

`N#CCBr`: the Potency entry in [1], in experiment [2], in experiment [3], in experiment [4], in experiment [5] and in experiment [6] was “inactive” throughout. For the same compound, the Potency result in experiment [7], in experiment [9], in experiment [10], in experiment [11], in [13] and in [14] was “inactive” throughout. For the same compound, the Potency result in experiment [16], in [17], in experiment [18] and in [19] was “inactive” each time. For the same compound, the outcome in experiment [8] and in [12] was inactive. For the same compound, the activity change, positive = activation in experiment [15] is 0.914%.
Consider `CNC(=O)O/N=C(\C)SC`, for which the Potency result in experiment [20], in [2], in experiment [3], in [6], in experiment [9] and in experiment [10] was “inactive” in each case. In addition, the Potency result in experiment [11], in experiment [13], in experiment [16], in experiment [17], in experiment [18] and in [19] was “inactive” each time.
Turning to `CCS(=O)(=O)C(C)(C)S(=O)(=O)CC`, the Potency result in experiment [20], in experiment [2], in [4], in experiment [5], in experiment [6] and in [7] was “inactive” in each case. Also, the Potency entry in experiment [9], in experiment [10], in experiment [11], in [13], in experiment [16] and in [17] was “inactive” in each case. Moreover, the Potency result in [18] and in experiment [19] was “inactive” in each case. In addition, the compound was classed as inactive in experiment [8] and in experiment [12]. Moreover, the activity change, positive = activation in experiment [15] was 3.77% [at 42.5 µM].
`Fc1cc(Br)ccc1CBr`: the Potency entry in [1], in experiment [2], in experiment [3], in [4], in experiment [5] and in experiment [6] was “inactive” each time. Moreover, the Potency result in [9], in experiment [10], in [11], in experiment [13], in [16] and in [17] was “inactive” throughout. Besides, the Potency result in [18] and in [19] was “inactive” throughout.
Turning to `c1cc[c]([Hg][c]2ccccc2)cc1`, the Potency in [1] is 17.8 µM (active); in experiment [10], 49 µM (active). The Potency result in [2], in [3], in experiment [9], in experiment [13], in [16] and in [18] was “inactive” each time. The Potency entry in [19] was “inactive”.
Consider `CCC(C)(C)c1cc(-n2nc3ccccc3n2)c(O)c(C(C)(C)CC)c1`, for which the Potency result in [1], in experiment [4], in experiment [5], in experiment [9], in experiment [11] and in experiment [13] was “inactive” throughout. Moreover, the Potency entry in [16], in experiment [18] and in experiment [19] was “inactive” each time. The Potency in experiment [7] was 49.3 µM (active); in experiment [14], 39.2 µM (active); in experiment [17], 22.2 µM (active). Besides, in experiment [8], the call was inactive. In addition, the activity change, positive = activation in [15] was -66.5%.
`CC1(C(=O)Nc2ccc(O)c(Cl)c2Cl)CCCCC1`: the Potency result in experiment [1], in experiment [2], in experiment [3], in [5], in experiment [6] and in experiment [10] was “inactive” in each case. Besides, the Potency entry in experiment [11], in experiment [16] and in experiment [19] was “inactive” each time. Further, the call in experiment [8] was inactive. Besides, in experiment [15], the activity change, positive = activation is -35.4%.
Regarding `O=C1CN2CCOC2(c2ccccc2Cl)c2cc(Cl)ccc2N1` (configuration not stated), the Potency entry in [1], in [2], in experiment [4], in experiment [6], in experiment [9] and in [10] was “inactive” throughout. Further, the Potency result in experiment [11], in experiment [13], in experiment [16], in experiment [17] and in [19] was “inactive” in each case. In addition, the compound was called inactive in [12].
Regarding `O=[N+]([O-])c1cc(Cl)c(Cl)c(Cl)c1`, the Potency result in experiment [2], in experiment [3], in experiment [4], in experiment [5], in experiment [6] and in experiment [9] was “inactive” throughout. For the same compound, the Potency entry in experiment [10], in experiment [13], in experiment [16], in [17], in experiment [18] and in experiment [19] was “inactive” each time.
On to `O=NN1CCCCC1`, for which the Potency result in [1], in [2], in experiment [4], in experiment [5], in [6] and in [9] was “inactive” throughout. For the same compound, the Potency result in experiment [10], in [11], in experiment [13], in experiment [16] and in [19] was “inactive” each time. In [12], the call was inactive.
